The target in the first assay is RASGRP2. In words: pooled miR-30 sensor sort-seq; sequence = guide strand. Conditions: shRNA.
Regarding TAGCAGAGCCTTCAGCTCCTTG, the sensor-assay potency score (higher = more potent) is -0.951.

As to TACTGATCCAGAGACACCGTGA, the sensor-assay potency score (higher = more potent) worked out at 0.0565. The sequence TTCAAGTCAAACTCCGCTGGGA returned a sensor-assay potency score (higher = more potent) of 0.724. With TCAAACAACAGGGACATCTTGC, the sensor-assay potency score (higher = more potent) is -0.201.

A further assay has as its target RASIP1. The assay is described as above. The following applies: shRNA.
Take TTGGTCAGCCTCCTTCTCCATT: the sensor-assay potency score (higher = more potent) is -1.48.

As for TGAATAGAGAGTCTTGGTGAGG, the sensor-assay potency score (higher = more potent) was -1.22.

On to TTGGAGAAGAAGAACAAGTAGC, for which the sensor-assay potency score (higher = more potent) is -0.187. On the same count and under the same terms, in the case of TTAGGCTGCTCCATGAAGCCTT it was -0.552; in that of TGGAGCAGCAGGAAGTAGGGGC, 0.0878. On the same count and under the same terms, in the case of TTTTCTGAGCGCTCCTTGCCTC it was -0.853; in that of TCAACTGATCGAAGTCCCCGGG, 0.0667. Still for that read-out and setting: for TTCCAAGTCATTGCAGAGCTGT the value was -0.369; for AAGAAGACTTGACAGAGGCTGC, 0.0487. On to TAGGTCTCAATCCTGGAGGCAT, for which the sensor-assay potency score (higher = more potent) is -0.489. Same read-out and setting: for TTGACCTCGTTCCATCAGCGAG the value was -1.71; for TTGAATAGAGAGTCTTGGTGAG, 0.37.

Another assay addresses RASL10B. Described as above. The following applies: shRNA.
For the sequence TACAAAACTGACAGTGATCAGC, the sensor-assay potency score (higher = more potent) is -0.715. Still for that read-out and setting: in the case of TTAATCAGGATAGTCTGAGATC it was -1.01; in that of TTGACGTACTCAAAGCTGTCAA, 0.000852; in that of TAGGTTGTTGTGTCTCTGGGGG, 0.276. Regarding TCCACGTAGCCGCACTTCCAGG, the sensor-assay potency score (higher = more potent) was -2. Same read-out and setting: in the case of ATGTAGGCGTGGACACTCCGGA it was -0.908. The same measure, in the same setting: in the case of TTCTAAATCGGTACAAAACTGA it was -0.599; in that of TCGTAGACCAGGATGTAGGCGT, 0.139; in that of TAGACCAGGATGTAGGCGTGGA, -0.176. On the same count and under the same terms, in the case of TCGTTGTACAAGAACTGGCGCA it was -0.634. The sequence TAGCCGCACTTCCAGGTCTTGC displayed a sensor-assay potency score (higher = more potent) of -1.97. Same read-out and setting: for AACTCGTTGTACAAGAACTGGC the value was 0.0656.

The next assay has as its target RASSF2. Described as above. Conditions: shRNA.
For the sequence TATCTTGTCCACATGGGACTAG, the sensor-assay potency score (higher = more potent) came to 0.13. As for TATTTATCTTGTCCACATGGGA, the sensor-assay potency score (higher = more potent) was -0.838.

The sequence TCTGCTGACTTCTACATCCAGC returned a sensor-assay potency score (higher = more potent) of -0.516. Still for that read-out and setting: in the case of TTCTCCATTAGGAACACTTTGG it was -1.02; in that of TAACTAAAATCAAAAGTCCTTG, -0.812.

Sequence TTCCCGATCTTCTTCCTCCTGG returned a sensor-assay potency score (higher = more potent) of 0.559. On the same count and under the same terms, for TTTGTGTCTAAATGTTTCCATG the value was -1.27. For TTTAAGTACCGGCATCTCGAAC, the sensor-assay potency score (higher = more potent) was -0.976.

In the case of TACATGTGAAAGTATCAGGTAG, the sensor-assay potency score (higher = more potent) is -0.041. The same measure, in the same setting: for TTCTGTTTCTCACCACTCGTAT the value was -0.432; for TATGGTTGTAGAAATGGCCGTT, 1.03.

The sequence TTCGTTGTCATCCTGCATCTGC gave a sensor-assay potency score (higher = more potent) of 0.418.
Note: reference of the scale not given here.
